# Imprint erasure – genomic imprint erasure induction. mouse ES Peg3-LacZ reporter, beta-gal luminescence, 40 h. Potency, µM (doses to about 60.7 µM), inactives show top-dose activity change, positive = activation, usual class: activators. 110,000 compounds, 0.02% hits
#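 Each well holds 300 Peg3LacZ-Neo (maternal) female ES cells incubated 40 h at 37C, 5% CO2. LacZ is measured by BetaGlo luminescence, with AC50 and maximum efficacy derived from dose-response curves.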
# p53ts 32C kill – cytotoxicity in p53ts cells at permissive temperature. H1299-p53A138V at 32C, ATP luminescence viability, 24 h. Potency, µM (top dose mostly 46.1 µM), for inactives: at the top dose activity change, negative = cytotoxicity, most hits filed as cytotoxic. 130,000 compounds, 0.93% hits;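 note: 0% = DMSO and -100% = full killing by reference compound; nearly all actives have a fitted effect of over 55% in size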
#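 H1299-p53 A138V cells (temperature-sensitive p53) exposed 24 h to up to 46 uM compound at 32C, where p53 is wild-type in conformation. Viability read as ATP luminescence and normalised to DMSO and 100 uM tamoxifen. AC50 fitted with the Hill equation.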
# TSHR ag – agonists of human thyroid stimulating hormone receptor. Potency, µM (doses to about 57.1 µM), inactives show at the top dose activation, actives largely listed as activators. AID 926. HEK293-CNG-TSHR cells (CNG channel as cAMP sensor), membrane potential dye, cAMP. 73,000 compounds, 0.48% hits. P16473; active = well fitted activation curve with a large enough effect in the main read-out, with a control signal flat, not every such curve was filed as active; inconclusive = small, poorly fitted or top-dose-only effect, or a change in a side signal; inactive = no such curve, though single readings can be large or run the other way; % of control where 0% means no effect;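 note: the control signal comes from parental cells without the receptor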
# Target sequence (P16473 whole entry, looked up): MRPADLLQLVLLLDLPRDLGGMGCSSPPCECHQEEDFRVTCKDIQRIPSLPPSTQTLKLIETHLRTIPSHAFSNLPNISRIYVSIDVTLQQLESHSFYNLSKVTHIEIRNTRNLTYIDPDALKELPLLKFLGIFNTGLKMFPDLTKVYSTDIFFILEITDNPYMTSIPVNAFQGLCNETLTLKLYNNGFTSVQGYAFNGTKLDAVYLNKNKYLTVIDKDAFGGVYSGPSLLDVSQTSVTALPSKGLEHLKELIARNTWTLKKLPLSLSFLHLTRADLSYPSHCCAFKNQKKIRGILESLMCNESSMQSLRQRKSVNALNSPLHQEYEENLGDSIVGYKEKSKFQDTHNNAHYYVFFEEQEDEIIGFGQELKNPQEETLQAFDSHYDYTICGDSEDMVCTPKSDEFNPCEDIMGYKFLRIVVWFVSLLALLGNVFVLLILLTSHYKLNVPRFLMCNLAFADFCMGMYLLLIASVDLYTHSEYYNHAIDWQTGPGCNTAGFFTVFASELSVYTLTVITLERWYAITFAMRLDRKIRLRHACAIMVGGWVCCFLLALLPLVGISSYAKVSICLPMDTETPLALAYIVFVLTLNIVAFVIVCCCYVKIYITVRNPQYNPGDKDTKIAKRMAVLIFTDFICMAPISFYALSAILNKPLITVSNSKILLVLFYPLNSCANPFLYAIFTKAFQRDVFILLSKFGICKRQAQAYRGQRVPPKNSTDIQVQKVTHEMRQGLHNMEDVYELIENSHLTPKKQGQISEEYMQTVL
#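 HEK 293 cells stably expressing TSHR and a modified CNG channel, with CNG-only parental cells as counterscreen, were preloaded 60 min at room temperature with membrane potential dye containing 100 uM RO 20-1724. Compound exposure was 30 min, and depolarization was read as fluorescence at 590 nm.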
# p53ts 39C kill – kills p53ts cells at the nonpermissive temperature. AID 902. 130,000 compounds, 1.5% hits. H1299-p53A138V viability at 39C, ATP luminescence, 24 h. Potency, µM (top dose mostly 46.1 µM), for the others: at the highest dose activity change, negative = cell killing, hits mostly cytotoxic; note: % is set by controls: 0 for no effect and ±100 for the full control effect; nearly all actives have a fitted effect of over 55% in size
# HEK293 cAMP ctrl – counter-screen for TSHR agonists: cAMP increase in parental HEK293. parental HEK293 CNG cAMP sensor, membrane potential fluorescence. Potency, µM (titrated, usually from 57.1 µM), for inactives: at the highest dose activation, actives largely listed as activators. 73,000 compounds, 2.5% hits; note: % of control where 0% means no effect; nearly all actives have a fitted effect of over 55% in size
#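 Parental HEK 293 cells stably expressing a modified CNG channel (no TSHR) report cAMP rise as membrane depolarization. Membrane potential dye with 100 uM RO 20-1724 was loaded for 60 min at room temperature, then compound added for 30 min; fluorescence read at 590 nm.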
# IkB signaling – IkB pathway inhibition in ABC-DLBCL cells; Potency, µM (doses to about 57.1 µM), inactives show at the highest dose IkBa stabilization activation; 110,000 compounds, 0.04% hits; AID 445; ABC-DLBCL IkBa-CBG/CBR dual luciferase ratio, 4 h; response scale: scaled: untreated 0%, proteasome inhibitor 100%; active = well fitted curve in the direction sought with a large enough effect in the signal ratio, not every such curve was filed as active; inconclusive = small, poorly fitted or top-dose-only effect, or a change in a side signal; the % refers to the signal ratio;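 note: the direction sought is a rising ratio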
#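 Luminescence ratio of IκBα-fused green versus native red beetle luciferase in OCI-Ly3 cells, 4 h post-doxycycline with compound; red signal alone, scaled from basal (0%) to zero light (-100%), flagged nonspecific or cytotoxic effects.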
# * marks the source's active call; other numbers are inactive results; u = inconclusive; x = no result given; ! = a repeat was not active; [ ] = another dose, or the depositor's remark. This is a sample that favours compounds with a hit; in the whole collection about 3.1% have one here. Unless noted, calls come from the whole dose curve; as a rule, active = well fitted curve in the direction sought with a large enough effect; inconclusive = small, poorly fitted or top-dose-only effect, or another doubt; inactive = no such curve, though single readings can be large; an effect the other way counts as inactive or inconclusive. Potency is the fitted concentration of half-maximal effect.
SMILES,Imprint erasure,p53ts 32C kill,TSHR ag,p53ts 39C kill,HEK293 cAMP ctrl,IkB signaling
CCCc1ccc(C2Sc3ccccc3NC3=C2C(=O)c2ccccc23)cc1 (stereo not drawn),-7%[10.9 µM],5%,x,-12%,x,u
O=C1c2ccccc2C(=O)c2c1ccc(O)c2O,-43%,-2%,x,-13%,x,x
CN(C)c1ccc(-c2nc(-c3ccccn3)no2)cc1[N+](=O)[O-],-8%[10.9 µM],-19%,x,-12%,x,0%
CCOc1ccc2[nH]c(=O)c(CN(Cc3ccc(C)cc3)C(=O)N3CCCC3)cc2c1,x,-2%,u,12%,32µM*,-1%
COCCN(C(=O)Cn1nnc2ccccc21)C(C(=O)NC1CCCC1)c1cc(OC)ccc1OC (stereo not drawn),0%,16%,u,-2%,25µM*,0%
Cc1cccn2cc(CCNC(=O)c3ccc(Br)o3)nc12,-16%,4%,u,22%,32µM*,u
Cc1c(Cl)cccc1Nc1nn2c(=O)c3ccc(C(=O)NCCC4=CCCCC4)cc3nc2s1,11%[10.9 µM],3%,x,-20%,x,-1%
CCCCCc1c(C)nc(Nc2nc(C)c3cc(OC)ccc3n2)[nH]c1=O,-9%,14%,u,8%,10µM*,0%
COc1cccc2c1ncc1c(-c3ccc(C)cc3)nn(-c3cccc([N+](=O)[O-])c3)c12,-10%[10.9 µM],5%,x,-16%,x,-2%
O=C(CSc1nnnn1Cc1ccccc1)Nc1ccc2c(c1)OCCO2,-7%,-7%,3.2µM*,-13%,4%,0%
COc1ccc(NC(=O)c2ccco2)cc1NC(=O)COc1ccc(Cl)c(C)c1,-6%[10.9 µM],u,x,10µM*,x,-1%
Cc1ccc(C[C@H](Cc2nc3ccccc3[nH]2)c2nc3ccccc3[nH]2)cc1,x,x,22%,x,1%,2%[11.4 µM]
CCc1ccc(NCc2cc3cc4c(cc3n(CC(=O)Nc3ccccc3C)c2=O)OCCO4)cc1,5%[10.9 µM],3%,x,-30%,x,u
Nc1cc(C2CCCC2)nn1-c1ccccc1,-84%,13µM*,-3%,u,1%,1%
CCOC(=O)c1ccc(NC(=O)C(CC)Sc2nc3ncccc3o2)cc1 (stereo not drawn),-17%[10.9 µM],-1%,x,u,x,-1%
Nc1ncnc2c1nc(Br)n2[C@@H]1O[C@H]2COP(=O)(O)O[C@@H]2[C@H]1O,x,-8%,u,-3%,u,u
CCOC(=O)C1CCN(S(=O)(=O)c2cn(C)c(=O)n(C)c2=O)CC1,-21%,-33%,u,-4%,16µM*,u
O=C(O)c1ccc(S(=O)(=O)Cc2ccccc2)cc1,-20%,-5%,u,-2%,3.2µM*,0%
CSCCC(Nc1ncnc2ccc(Br)cc12)C(=O)O (stereo not drawn),-4%,-2%,u,3%,2µM*,2%
Cc1cc(C(C)(C)CC(C)(C)C)ccc1OCCOCC[N+](C)(C)Cc1ccccc1,-33%,25µM*!,u,25µM*!,u,3%[25.6 µM]
Cc1noc(C)c1CSc1nc2ccccc2n1C,-43%,-11%,1%,-16%,3%,0%
Cc1cc(N2CCC(C(=O)Nc3ccc(F)cc3F)CC2)n2nc(C)c(-c3ccc(Cl)cc3)c2n1,19%[10.9 µM],12%,x,-12%,x,-1%
Cc1ccc2c(c1)C(=O)C(=O)N2Cc1ccc(OC(C)C)cc1,-26%[10.9 µM],u,x,16µM*,x,5%
Cc1ccc(S(=O)(=O)c2c(C)nn(C(C)(C)C)c2OC(=O)C(C)(C)C)cc1,-13%,-2%,u,7%,u,1%
O=C1CC(c2cccc(Cl)c2)Cc2nc(N3CCOCC3)ncc21 (stereo not drawn),11%,0%,u,-12%,5µM*,-1%
SMILES,Imprint erasure,p53ts 32C kill,TSHR ag,p53ts 39C kill,HEK293 cAMP ctrl,IkB signaling
O=C(COc1ccc(Br)cc1Cl)Nc1ncn[nH]1,-19%[10.9 µM],2.5µM*,x,u,x,-2%
CCOC(=O)C1CCN(C(c2ccccc2OC)c2c(O)cc(C)n(CCOC)c2=O)CC1 (stereo not drawn),4%[10.9 µM],5%,x,-11%,x,1%
CC(=O)c1cccc(NC(=O)c2cc(-c3ccc4c(c3)OCCO4)on2)c1,-8%[10.9 µM],1.3µM*,x,2.5µM*,x,u
Oc1ccc(O)cc1,10µM*,-2%,2%,12%,3%,2%
CSc1ccc(/C=C/c2nc3ccccc3n2S(=O)(=O)c2ccc(F)c(C)c2)cc1,-26%[10.9 µM],7.9µM*,x,4µM*,x,u
Cc1ccc2c(c1)N(CC(=O)NCC1COc3ccccc3O1)C(=O)CO2 (stereo not drawn),-4%,-3%,u,-2%,-49%,1%
CC1CC(C)CN(C(=O)COC(=O)c2cc3ccccc3cc2O)C1 (stereo not drawn),-56%,-4%,u,-12%,32µM*,u
Cc1nc2cc(NCc3nc4ccccc4n3Cc3ccccc3)ccc2n1C,x,4µM*,u,2µM*,-43%,x
Cc1cc(C)c2ccc(N)nc2c1O,-26%,-22%,u,u,u,5µM*
COc1ccc(Nc2cc(C(=O)NCCCN(C)C3CCCCC3)c3ccccc3n2)cc1,-12%[10.9 µM],-5%,x,13µM*,x,-2%
Cc1ccc(C(=O)NC2CCCCCC2)o1,-29%,-9%,-12%,-17%,6%,4%
CC(=O)N1CCc2cc(Br)cc(S(=O)(=O)CCC(=O)N3CCN(c4cccc(C)c4C)CC3)c21,-13%[10.9 µM],2%,x,-25%,x,u
O=C1CC(c2ccc(F)cc2)Cc2nc(N3CCOCC3)ncc21 (stereo not drawn),-8%,19%,17%,-6%,8%,-1%
CCOC(=O)c1sc(NC(=O)C(C)Oc2ccc(OC)cc2)c(C(=O)OCC)c1C (stereo not drawn),-2%[10.9 µM],11%,x,9%,x,0%
CCCn1c(NCc2ccco2)nc2ccccc21,-1%,1%,-4%,-2%,0%,3%
CCCOc1ccc(C(=O)Nc2cccc(NC(=O)c3ccc(Cl)cc3Cl)c2)cc1,-13%[10.9 µM],u,x,7.9µM*,x,u

# Screening results deposited in PubChem by National Center for Advancing Translational Sciences (NCATS).
